Assay results reported in PubChem BioAssay (NCATS).
Results filed as inconclusive are left out. Active and inactive are the calls of the source. Calls come from the whole dose curve; as a rule, active = well fitted curve in the direction sought with a large enough effect; inconclusive = small, poorly fitted or top-dose-only effect, or another doubt; inactive = no such curve, though single readings can be large; an effect the other way counts as inactive or inconclusive.

Columns and labels:
[1] = Cellular Toxicity (caspase-3) Jurkat (AID 655);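 note: cells exposed to compound for 16 h at 37 °C before reading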
How it was run: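 Caspase 3/7 activation is scored as increased luminescence in Jurkat cells cultured with compound for 16 hours in complete medium. AC50 values come from Hill fits of qHTS concentration-response data normalized to DMSO and 100 uM tamoxifen controls.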

[2] = Cellular Toxicity (caspase-3) HUV-EC-C (AID 656)
How it was run: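 Read-out: luminescence proportional to caspase 3/7 activity, measured 20 min after adding Caspase-Glo 3/7 reagent. Cells (HUV-EC-C) had received compound for 16 hr at 37°C. Increases relative to DMSO and 100 uM tamoxifen gave concentration-response AC50 values.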

[3] = Cellular Toxicity (caspase-3) SHSY5Y (AID 657)
How it was run: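 Cells plated and incubated 5 h at 37 °C, dosed over a concentration range, incubated 16 h, then given Caspase-Glo 3/7 reagent for 1 h at room temperature before luminescence reading. Staurosporine (10 uM) defined full stimulation.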

[4] = Cellular Toxicity (caspase-3) BJ (AID 658)
How it was run: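 Caspase-Glo 3/7 luminescence, read 1 hr after reagent at room temperature, in normal BJ fibroblasts exposed 16 hours at 37 °C. AC50 values from Hill-equation concentration-response, scaled between DMSO basal and 10 uM staurosporine as 100%.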

[5] = Cellular Toxicity (caspase-3) MRC-5 (AID 659)
How it was run: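 Luminescent Caspase-Glo 3/7 read-out (1 h, room temperature) after a 16 h, 37 °C compound exposure of MRC-5 lung fibroblasts at 1500 cells/well. Concentration-response AC50 from Hill equation; 0% DMSO, 100% 10 uM staurosporine.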

[6] = Cellular Toxicity (caspase-3) Mesangial (AID 660);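 note: cells exposed to compound for 16 h before the caspase read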
How it was run: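 AC50 values come from Hill-equation fits of caspase 3/7 activation, measured as Caspase-Glo luminescence in human glomerular mesangial cells exposed to compound for 16 h at 37 °C; 100% set by 100 uM tamoxifen.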

[7] = Cellular Toxicity (caspase-3) SK-N-SH (AID 661)
How it was run: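 Apoptosis readout in SK-N-SH neuroblastoma: Caspase-Glo 3/7 luminescence following 16 hr treatment in complete culture medium. Normalization used DMSO and 10 uM staurosporine controls.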

[8] = Cellular Toxicity (caspase-3) H-4-II-E (AID 663);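 note: cells exposed to compound for 16 hr before readout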
How it was run: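 Caspase 3/7 activation measured by luminescent aminoluciferin substrate cleavage after 16 hr compound treatment of H-4-II-E cells in complete medium. Increase normalized between DMSO (basal) and 100 uM tamoxifen (100%); Hill-equation AC50 from concentration-response.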

[9] = Cellular Toxicity (caspase-3) Hek293 (AID 664);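 note: cells exposed to compound for 16 h at 37 °C before readout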
How it was run: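 Apoptosis readout: Caspase-Glo 3/7 signal in human HEK293 cells following 16-hour compound incubation. Responses scaled between DMSO baseline and 100 uM tamoxifen.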

[10] = Cellular Toxicity (caspase-3) N2a (AID 665);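 note: compound exposure lasted 16 h at 37 °C before readout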
How it was run: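 Concentration-response qHTS: compound-induced caspase-3/7 luminescence in N2a cells (16 h, 37 °C), relative to DMSO and 10 uM staurosporine controls; AC50 obtained using the standard Hill equation.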

Measured: outcome

CN(C)[C@@H]1C(=O)C(C(N)=O)=C(O)[C@@]2(O)C(=O)C3=C(O)c4c(O)cccc4[C@@](C)(O)[C@H]3[C@H](O)[C@@H]12
inactive: [1] | [2] | [3] | [4] | [5] | [6] | [7] | [8] | [9] | [10]

O=S(=O)(c1ccc(Cl)cc1)c1ccc(Cl)cc1
inactive: [1] | [2] | [3] | [4] | [5] | [6] | [7] | [8] | [9] | [10]

C=CC(=O)NCNC(=O)C=C
inactive: [1] | [2] | [3] | [4] | [5] | [6] | [7] | [8] | [9] | [10]

O=[N+]([O-])c1cc([N+](=O)[O-])c2ccccc2c1
inactive: [1] | [2] | [3] | [4] | [5] | [6] | [7] | [8] | [9] | [10]

OCCCBr
inactive: [1] | [2] | [3] | [4] | [5] | [6] | [7] | [8] | [9] | [10]

O=[N+]([O-])c1c(Cl)c(Cl)cc(Cl)c1Cl
inactive: [1] | [2] | [3] | [4] | [5] | [6] | [7] | [8] | [9] | [10]

O=[N+]([O-])c1c2ccccc2cc2ccccc12
inactive: [1] | [2] | [3] | [4] | [5] | [6] | [7] | [8] | [9] | [10]

Nc1ccc(Cl)cc1
inactive: [1] | [2] | [3] | [4] | [5] | [6] | [7] | [8] | [9] | [10]

CCCCC(CC)COC(=O)c1ccccc1C(=O)OCC(CC)CCCC (stereo not drawn)
inactive: [1] | [2] | [3] | [4] | [5] | [6] | [7] | [8] | [9] | [10]

C1CCC(NC2CCCCC2)CC1
inactive: [1] | [2] | [3] | [4] | [5] | [6] | [7] | [8] | [9] | [10]

c1cc2ccc3cccc4ccc(c1)c2c34
inactive: [1] | [2] | [3] | [4] | [5] | [6] | [7] | [8] | [9] | [10]

O=C(O)C(Cl)Cl
inactive: [1] | [2] | [3] | [4] | [5] | [6] | [7] | [8] | [9] | [10]

Cc1cc(O)ccc1Cl
inactive: [1] | [2] | [3] | [4] | [5] | [6] | [7] | [8] | [9] | [10]

CC(C)(O)C(=O)Nc1ccc([N+](=O)[O-])c(C(F)(F)F)c1
inactive: [1] | [2] | [3] | [4] | [5] | [6] | [7] | [8] | [9] | [10]

CCOP(=O)(NC(C)C)Oc1ccc(SC)c(C)c1 (stereo not drawn)
inactive: [1] | [2] | [3] | [4] | [5] | [6] | [7] | [8] | [9] | [10]

CCOCCOC(C)=O
inactive: [1] | [2] | [3] | [4] | [5] | [6] | [7] | [8] | [9] | [10]

CCCCOC(=O)c1ccccc1C(=O)OCc1ccccc1
inactive: [1] | [2] | [3] | [4] | [5] | [6] | [7] | [8] | [9] | [10]

Nc1ccc(Sc2ccc(N)cc2)cc1
inactive: [1] | [2] | [3] | [4] | [5] | [6] | [7] | [8] | [9] | [10]

Nc1ccc([N+](=O)[O-])cc1
inactive: [1] | [2] | [3] | [4] | [5] | [6] | [7] | [8] | [9] | [10]

O=C(O)COc1ccccc1
inactive: [1] | [2] | [3] | [4] | [5] | [6] | [7] | [8] | [9] | [10]

CN(C)NC(=O)CCC(=O)O
inactive: [1] | [2] | [3] | [4] | [5] | [6] | [7] | [8] | [9] | [10]

COC(C)(C)CCCC(C)C/C=C/C(C)=C/C(=O)OC(C)C (stereo not drawn)
inactive: [1] | [2] | [3] | [4] | [5] | [6] | [7] | [8] | [9] | [10]

CC(=O)[O][Hg][c]1ccccc1
inactive: [2] | [3] | [4] | [5] | [6] | [7] | [8] | [9] | [10]

CCCCCCCCc1ccc(O)cc1
inactive: [1] | [2] | [3] | [4] | [5] | [6] | [7] | [8] | [9] | [10]

Nc1ccc(Cl)cc1N
inactive: [2] | [3] | [4] | [5] | [6] | [7] | [8] | [9] | [10]

COc1ccc(C(c2ccc(OC)cc2)C(Cl)(Cl)Cl)cc1
inactive: [1] | [2] | [3] | [4] | [5] | [6] | [7] | [8] | [9] | [10]
